# Experimental data published in PubChem BioAssay.
# Results filed as inconclusive are left out. Calls of active or inactive are those of the source.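 How the source made its calls, unless noted: active means normalized viability below 100% at a tested concentration; inactive means the rest.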
# Tests used:
# [1] = viability loss in pontine glioma line – cell-based, SU-DIPG-IV, MIPE4.0, CellTiter-Glo, qHTS, dose response (AID 1347063; cut-off not given, nearly all actives have AC50 up to about 30 µM;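 further: compound exposure lasted 48 hours before the viability readout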); settings: CellTiter-Glo ATP luminescence
# [2] = JHH-DIPG-1 glioma cell viability, MIPE5.0 library, CellTiter-Glo luminescence, qHTS (AID 1347067; cut-off not given, nearly all actives have AC50 up to about 26 µM;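 further: cells exposed to compound for 48 hours before readout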); settings: JHH-DIPG-1 glioma viability, CellTiter-Glo ATP luminescence
# [3] = growth inhibition of DIPG cells – cell-based, MIPE5.0 library, qHTS (AID 1347068; cut-off not given, nearly all actives have IC50 up to about 30 µM); settings: SU-DIPG-XXV viability
# [4] = viability loss with induced miR-34 in A549 – imaging, A549 dox-inducible miR-34, nuclei and caspase counts, primary screen (AID 1347080;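 active means compounds whose cell count with miR-34 switched on is under 0.7 times the count with it off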); settings: A549 miR-34 inducible, Hoechst nuclei count, 48 h
# [5] = MELAS cybrid and Rieske KO viability enhancers – cell-based, MELAS cybrids, Rieske KO mouse fibroblasts, CellTiter-Glo, primary screen (AID 1508586;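 active means mean z-score across replicates of 1.96 or higher in either the MELAS or the Rieske mutant cell line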;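 further: z relative to plate mean and SD of compound and empty wells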); settings: low glucose
# [6] = drug combination growth inhibition, ovarian cancer – cell-based, oncology-focused library, rucaparib conditional, profiling panel (AID 1508598); settings: patient-derived ovarian cancer cells, CellTiter-Glo viability, 144 h, stronger effect = lower value
# [7] = P. berghei load reduction in hepatocytes – cell-based, HepG2, luciferase luminescence, HepG2 viability, primary screen (AID 624349; in the data active means parasite load remaining mostly below about 12%, no sharp cut-off; inactive means mostly above about 10%;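 further: 100% = mean of DMSO negative control wells on the same plate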); settings: P. berghei liver stage in HepG2, luciferase luminescence, concentration not given here; parasite load remaining: stronger effect = lower value; viability: measured here: HepG2 viability without parasites
# [8] = viability loss in pontine glioma line – cell-based, SU-DIPG-XXV, MIPE5.0, CellTiter-Glo, qHTS, dose response (AID 1347065; cut-off not given, nearly all actives have AC50 up to about 26 µM;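 further: cells exposed to compound for 48 hours before ATP readout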); settings: CellTiter-Glo ATP luminescence
# [9] = growth inhibition of DIPG cells – cell-based, MIPE4.0 library, CellTiter-Glo luminescence, qHTS (AID 1347066; cut-off not given, nearly all actives have AC50 up to about 30 µM;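 further: cells exposed to compound for 48 hours before readout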); settings: SU-DIPG-VI viability, CellTiter-Glo ATP luminescence
# [10] = stronger effect = lower value, cell number ratio, induced over uninduced
# [11] = measured here: relative caspase fold change +Dox/-Dox
# [12] = measured here: total cells with miR-34 induction, stronger effect = lower value
# [13] = measured here: total cells without miR-34 induction
smiles,measurement,setting,value
O=S(=O)(CC1CS1)c1ccc(Oc2ccccc2)cc1 (stereo unspecified),AC50,[1],20.9 µM (active)
same,AC50,[2],23.5 µM (active)
same,outcome,[3],inactive
same,fold change,[4]; [10],0.961 (inactive)
same,fold change,[4]; [11],0.577
same,cell count,[4]; [12],8270
same,cell count,[4]; [13],8600
same,z-score,"[5]; MELAS cybrid survival, CellTiter-Glo 48 h, stronger effect = higher value",-0.354 (inactive)
same,z-score,"[5]; Rieske KO mouse fibroblast survival, CellTiter-Glo 72 h",-1.56
same,viability,"[6]; at 0.000305 µM, OCI-C5x cells, with rucaparib 10 µM, 100% = cells with rucaparib alone",114% (inactive)
same,viability,"[6]; at 0.000305 µM, OCI-C5x cells, without rucaparib",110% (inactive)
same,viability,"[6]; at 0.000305 µM, OCI-P5x cells, with rucaparib 20 µM, 100% = cells with rucaparib alone",95.3% (active)
same,viability,"[6]; at 0.000305 µM, OCI-P5x cells, without rucaparib",95.4% (active)
same,viability,"[6]; at 0.00122 µM, OCI-C5x cells, with rucaparib 10 µM, 100% = cells with rucaparib alone",112% (inactive)
same,viability,"[6]; at 0.00122 µM, OCI-C5x cells, without rucaparib",111% (inactive)
same,viability,"[6]; at 0.00122 µM, OCI-P5x cells, with rucaparib 20 µM, 100% = cells with rucaparib alone",98.5% (active)
same,viability,"[6]; at 0.00122 µM, OCI-P5x cells, without rucaparib",92.4% (active)
same,viability,"[6]; at 0.00488 µM, OCI-C5x cells, with rucaparib 10 µM, 100% = cells with rucaparib alone",121% (inactive)
same,viability,"[6]; at 0.00488 µM, OCI-C5x cells, without rucaparib",102% (inactive)
same,viability,"[6]; at 0.00488 µM, OCI-P5x cells, with rucaparib 20 µM, 100% = cells with rucaparib alone",89.9% (active)
same,viability,"[6]; at 0.00488 µM, OCI-P5x cells, without rucaparib",97.6% (active)
same,viability,"[6]; at 0.0195 µM, OCI-C5x cells, with rucaparib 10 µM, 100% = cells with rucaparib alone",122% (inactive)
same,viability,"[6]; at 0.0195 µM, OCI-C5x cells, without rucaparib",112% (inactive)
same,viability,"[6]; at 0.0195 µM, OCI-P5x cells, with rucaparib 20 µM, 100% = cells with rucaparib alone",91% (active)
same,viability,"[6]; at 0.0195 µM, OCI-P5x cells, without rucaparib",94.3% (active)
same,viability,"[6]; at 0.0781 µM, OCI-C5x cells, with rucaparib 10 µM, 100% = cells with rucaparib alone",121% (inactive)
same,viability,"[6]; at 0.0781 µM, OCI-C5x cells, without rucaparib",102% (inactive)
same,viability,"[6]; at 0.0781 µM, OCI-P5x cells, with rucaparib 20 µM, 100% = cells with rucaparib alone",85.3% (active)
same,viability,"[6]; at 0.0781 µM, OCI-P5x cells, without rucaparib",91.2% (active)
same,viability,"[6]; at 0.313 µM, OCI-C5x cells, with rucaparib 10 µM, 100% = cells with rucaparib alone",120% (inactive)
same,viability,"[6]; at 0.313 µM, OCI-C5x cells, without rucaparib",101% (inactive)
same,viability,"[6]; at 0.313 µM, OCI-P5x cells, with rucaparib 20 µM, 100% = cells with rucaparib alone",84.7% (active)
same,viability,"[6]; at 0.313 µM, OCI-P5x cells, without rucaparib",93.5% (active)
same,viability,"[6]; at 1.25 µM, OCI-C5x cells, with rucaparib 10 µM, 100% = cells with rucaparib alone",117% (inactive)
same,viability,"[6]; at 1.25 µM, OCI-C5x cells, without rucaparib",111% (inactive)
same,viability,"[6]; at 1.25 µM, OCI-P5x cells, with rucaparib 20 µM, 100% = cells with rucaparib alone",79% (active)
same,viability,"[6]; at 1.25 µM, OCI-P5x cells, without rucaparib",82.1% (active)
same,viability,"[6]; at 5 µM, OCI-C5x cells, with rucaparib 10 µM, 100% = cells with rucaparib alone",108% (inactive)
same,viability,"[6]; at 5 µM, OCI-C5x cells, without rucaparib",110% (inactive)
same,viability,"[6]; at 5 µM, OCI-P5x cells, with rucaparib 20 µM, 100% = cells with rucaparib alone",80.3% (active)
same,viability,"[6]; at 5 µM, OCI-P5x cells, without rucaparib",81.4% (active)
CC1(C)C(=O)N(c2ccc(C#N)c(C(F)(F)F)c2)C(=S)N1Cc1ccc(-c2cn[nH]n2)cc1,outcome,[3],inactive
c1cc2ccsc2c(N2CCNCC2)n1,fold change,[4]; [10],0.937 (inactive)
same,fold change,[4]; [11],0.656
same,cell count,[4]; [12],5170
same,cell count,[4]; [13],5520
CCCCCCCC/C=C\CCCCCCCC(=O)N[C@H](C)CO,fold change,[4]; [10],0.925 (inactive)
same,fold change,[4]; [11],1.87
same,cell count,[4]; [12],5120
same,cell count,[4]; [13],5540
CCCCCCC(=O)O[C@H]1CC[C@H]2[C@@H]3C[C@H](O)C4=CC(=O)CC[C@]4(C)[C@H]3CC[C@]12C,fold change,[4]; stronger effect = lower value,0.966 (inactive)
same,fold change,[4]; [11],1.11
same,cell count,[4]; [12],5330
same,cell count,[4]; [13],5520
CCCCC/C=C\C/C=C\C/C=C\C/C=C\CCCC(=O)NC[C@H](C)O,fold change,[4]; [10],0.983 (inactive)
same,fold change,[4]; [11],1.04
same,cell count,[4]; [12],6010
same,cell count,[4]; [13],6110
CN=C(NS(=O)(=O)c1ccc(Cl)cc1)N1C[C@@H](c2ccccc2)C(c2ccc(Cl)cc2)=N1,fold change,[4]; [10],0.663 (active)
same,fold change,[4]; [11],0.468
same,cell count,[4]; [12],3940
same,cell count,[4]; [13],5940
CN1C(=O)[C@]23CC4=CC=C[C@H](O)[C@H]4N2C(=O)[C@@]1(CO)SS3,fold change,[4]; stronger effect = lower value,0.901 (inactive)
same,fold change,[4]; [11],1.24
same,cell count,[4]; [12],657
same,cell count,[4]; [13],730
O=c1[nH]c2ccccc2n1C1CCN(Cc2ccc(-c3[nH]c4cc5ncnc5cc4nc3-c3ccccc3)cc2)CC1,parasite load remaining,[7],45.5% (inactive)
same,viability,[7],115%
same,AC50,[1],16.6 µM (active)
same,AC50,[8],23.5 µM (active)
same,AC50,[9],14.8 µM (active)
